The list shows a part of the results. Records with an inconclusive call do not appear. The source made the active and inactive calls.

Assay [1] in a line: inhibitors of TNFa-induced NFkB p65 translocation, primary screen, imaging, HUVEC, MLSMR starter and 10KST1 sets (AID 438;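 active means inhibition above 20% together with a positive visual image hit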;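 further: compound added about 3h40 before a 20 min TNFalpha stimulation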;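 on inhibition: signal is the nuclear over cytoplasmic p65 intensity ratio per well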). To be noted: HUVEC TNFa-induced p65 nuclear translocation; cell count: measured here: nuclei count (cytotoxicity indicator), at 2.08 µM; inhibition: at 2 µM, stronger effect = higher value, 0% TNFa-plus-vehicle, 100% no-TNFa wells.
A short description of assay [2]: reduction of polyQ htt aggregates in cells – imaging, exon1htt(103Q)mCFP cells, high-content imaging, primary screen (AID 483).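 Further: compound exposure lasted 3 days before fixation.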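 On nuclei count: percent of the per-plate median nuclei count of sample wells.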 To be noted: exon1htt(103Q)mCFP cell line, aggregate imaging, at 2 µM; inhibition of aggregation: stronger effect = higher value; nuclei count: measured here: cell count, toxicity.
A short description of assay [3]: endothelial E-selectin expression blockers – imaging, HUVEC, immunofluorescence, MLSMR starter and 10KST1 sets, primary screen (AID 487;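 active means visually confirmed hit in the image check and inhibition above 20%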;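 on inhibition: signal is fraction of cell area covered by stained E-selectin grains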;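 on nuclei count: 100% = median nuclei count of all wells on the same plate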). The following applies: HUVEC TNFalpha-induced E-selectin immunofluorescence imaging, at 2 µM; inhibition: stronger effect = higher value; nuclei count: measured here: cell number, toxicity.
Assay [4] is described as follows: Primary imaging screen for DUSP6 inhibitors that restore phospho-Erk in transfected HeLa cells, chemical complementation (AID 609;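 active means compounds giving at least 50% inhibition in the cell-based MKP-3 phosphatase rescue imaging test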;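 on inhibition: phospho-Erk level distribution per well compared with pooled transfected vehicle control wells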). The following applies: HeLa MKP-3 transfected, phospho-Erk imaging KS statistic, at 10 µM, cells stimulated with TPA for 15 min.
Assay [5] has as its target Dual specificity protein phosphatase 6 (Homo sapiens) (UniProt Q16828). The assay is described as above. To be noted: HeLa MKP-3 transfected, phospho-Erk imaging KS statistic; at 10 µM; stronger effect = higher value; cells stimulated with TPA for 15 min.
The target in assay [6] is Voltage-gated potassium channel subunit beta-2 (Rattus norvegicus) (UniProt P62483). Nature of the assay: inhibitors of rat Kvbeta2 reductase activity – biochemical, NADPH fluorescence, primary screen (AID 622;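 active means fluorescence slope higher than the sample average by over 3 SD, cut at about -0.22 in these data, passing the limit was not always enough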;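 further: slope of raw intensity against log time taken from 70 to 1610 s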). To be noted: recombinant KvBeta, 4-cyanobenzaldehyde reduction, at 10 µM, stronger effect = higher value.
Sequence of Voltage-gated potassium channel subunit beta-2 (Rattus norvegicus) (P62483 whole entry, looked up): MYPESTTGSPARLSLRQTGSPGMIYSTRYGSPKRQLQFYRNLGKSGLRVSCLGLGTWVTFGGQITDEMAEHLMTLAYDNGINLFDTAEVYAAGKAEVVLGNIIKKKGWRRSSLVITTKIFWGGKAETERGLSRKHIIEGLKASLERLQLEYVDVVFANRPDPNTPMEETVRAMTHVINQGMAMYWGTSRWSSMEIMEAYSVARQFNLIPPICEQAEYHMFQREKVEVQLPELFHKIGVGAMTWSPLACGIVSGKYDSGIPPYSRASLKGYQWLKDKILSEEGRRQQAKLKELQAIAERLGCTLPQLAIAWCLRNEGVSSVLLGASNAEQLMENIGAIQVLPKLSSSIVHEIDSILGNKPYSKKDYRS
Assay [7] shares this target. Nature of the assay: enhancers of rat Kvbeta2 NADPH turnover – biochemical, NADPH fluorescence, primary screen (AID 623;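 active means NADPH fluorescence slope more negative than the mean of all samples by about 3 SD, 99.7% confidence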;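 further: fluorescence intensity change per second fitted from 20 to 320 s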). To be noted: Recombinant KvBeta, NADPH fluorescence decrease slope, 10 min; at 10 µM; stronger effect = lower value.
Assay [8] addresses Alpha-2C adrenergic receptor (Homo sapiens) (UniProt P18825). In words: compounds altering alpha2C-coupled GIRK flux – cell-based, HEK293 alpha2C/GIRK1/2, thallium flux, primary screen (AID 624;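 active means fluorescence slope after compound addition differing from the mean of all screened samples at 99.7% confidence, in either direction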;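 further: slope of fluorescence ratio to pre-addition baseline per second over 15 to 24 s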). The following applies: thallium flux BTC fluorescence, at 10 µM, actives lie on both sides.
Assay [9] can be described thus: inhibitors of larval lipid processing in zebrafish, primary screen, whole organism, PED6 fluorescence, gall bladder and intestine (AID 686;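 active means a full or partial loss of lipid-probe fluorescence in the fish gall bladder, intestine or both, judged by eye; inactive means no fluorescence loss, or compound toxic to the fish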;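 further: larvae 5 to 7 days old with five fish per well; signal comes from phospholipase A2 cleavage of quenched PED6 carried via bile; overnight exposure to compound and PED6 before scoring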). To be noted: Zebrafish larvae PED6 lipid processing, fluorescence scoring; screened at 20 µM (by protocol).
The next assay can be described thus: PubChem AID 1714.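 Further: raw slope of fluorescence over initial fluorescence between 10 and 20 s after thallium.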 To be noted: HEK293-KCC2 + bumetanide/ouabain, thallium flux FluoZin2; at 10 µM; stronger effect = higher value.
For assay [10], the target named is Solute carrier family 12 member 5 (Homo sapiens) (UniProt Q9H2X9). Nature of the assay: retest of KCC2 transport modulation, ouabain-free – cell-based, HEK293 KCC2, thallium flux, FluoZin2, secondary assay 2, confirmation (AID 1715;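 active means thallium flux slope more than 3 SD above or below the plate's solvent-only control mean, mostly below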;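 further: raw slope with 0.1% DMSO as baseline and bumetanide as block control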). The following applies: HEK293-KCC2, thallium flux FluoZin2 fluorescence; at 10 µM; actives lie on both sides; F/F0 rise rate, 10–20 s post-thallium.
Sequence of Solute carrier family 12 member 5 (Homo sapiens) (Q9H2X9 whole entry, looked up): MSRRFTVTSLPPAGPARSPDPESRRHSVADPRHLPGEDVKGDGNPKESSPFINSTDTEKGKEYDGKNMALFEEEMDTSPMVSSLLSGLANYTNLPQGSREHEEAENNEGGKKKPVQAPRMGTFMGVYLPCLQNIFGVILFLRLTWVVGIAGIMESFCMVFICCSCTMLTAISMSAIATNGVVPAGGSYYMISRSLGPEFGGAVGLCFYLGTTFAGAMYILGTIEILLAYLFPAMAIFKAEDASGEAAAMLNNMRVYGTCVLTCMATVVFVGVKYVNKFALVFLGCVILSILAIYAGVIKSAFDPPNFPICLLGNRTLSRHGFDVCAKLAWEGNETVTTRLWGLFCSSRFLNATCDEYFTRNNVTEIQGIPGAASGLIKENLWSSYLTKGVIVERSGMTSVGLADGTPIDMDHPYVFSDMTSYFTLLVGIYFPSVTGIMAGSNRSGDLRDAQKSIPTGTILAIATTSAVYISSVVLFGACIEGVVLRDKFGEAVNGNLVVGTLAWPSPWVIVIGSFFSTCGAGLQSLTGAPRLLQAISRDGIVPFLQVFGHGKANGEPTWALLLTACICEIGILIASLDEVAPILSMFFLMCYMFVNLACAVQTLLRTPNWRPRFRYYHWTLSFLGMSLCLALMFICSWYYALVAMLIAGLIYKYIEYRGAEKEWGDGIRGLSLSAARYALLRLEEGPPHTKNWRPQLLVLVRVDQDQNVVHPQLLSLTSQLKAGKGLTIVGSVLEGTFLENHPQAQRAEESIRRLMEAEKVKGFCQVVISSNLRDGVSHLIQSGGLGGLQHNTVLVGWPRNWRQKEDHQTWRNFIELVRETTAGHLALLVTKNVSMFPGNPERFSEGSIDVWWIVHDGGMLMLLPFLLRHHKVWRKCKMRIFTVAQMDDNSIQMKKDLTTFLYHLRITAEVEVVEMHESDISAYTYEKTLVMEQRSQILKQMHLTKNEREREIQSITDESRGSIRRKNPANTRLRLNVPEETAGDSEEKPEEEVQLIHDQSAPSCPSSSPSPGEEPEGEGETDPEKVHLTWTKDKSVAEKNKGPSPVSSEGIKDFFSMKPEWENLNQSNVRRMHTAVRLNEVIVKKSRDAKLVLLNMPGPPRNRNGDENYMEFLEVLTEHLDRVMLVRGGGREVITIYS

Assay [11] in a line: native HEK Tl+ uptake effects, second counter-screen – HEK cells, counterscreen 2, counter-screen for KCC2 modulator project, confirmation (AID 1718;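 active means thallium flux slope above the same plate's solvent-control mean plus 3 SD in both duplicate wells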;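 further: run without ouabain in cells lacking the KCC2 cotransporter; slope of fluorescence scaled to its starting value between 10 and 20 s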). To be noted: HEK293 parental, thallium flux FluoZin-2 fluorescence slope; at 10 µM. (In general: The purpose of a counterscreen is to sort out artefacts and off-target activity.)
A short description of assay [12]: loss of swimming-algae plug formation – whole organism, Chlamydomonas reinhardtii, WT vs cilia-less mutant, absorbance, 96-well, primary screen (AID 463189;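 active means inhibition at or above 50% relative to wild type and mutant plate controls; inactive means inhibition below 50%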;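 further: 0% = wild type cc124 cells in DMSO and 100% = ciliumless bld1 mutant cells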). To be noted: Chlamydomonas reinhardtii gravitaxis, OD600 absorbance, 2 days; at 10 µM; stronger effect = higher value.
Assay [13] in a line: blockers of RIG-like receptor reporter activation – cell-based, Sendai virus stimulus, luciferase, 10K MLSCN set, TLR/RLR signaling modifier project, primary screen (AID 602276;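 active means inhibition at or above 50% at 10 µM; inactive means inhibition below 50%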;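 further: firefly luciferase from ISG56 promoter only with Renilla not read in this screen; 0% = Sendai virus plus DMSO and 100% = medium plus DMSO without virus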). The following applies: HEK293 RL24 IRF3 luciferase reporter, at 10 µM, stronger effect = higher value. (Reporter assays use an easily measured gene product as a stand-in for the process of interest.)
The nature of assay [14]: TLR3 IRF3 reporter activation blockers – cell-based, poly I:C stimulus, luciferase, 10K MLSCN set, primary screen (AID 602277;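 active means inhibition of the reporter signal at or above 50%; inactive means inhibition below 50%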). To be noted: HEK293-TLR3 RL24 IRF3 luciferase reporter, at 10 µM, stronger effect = higher value.
Assay [15] can be described thus: compound effects on native HEK Tl+ uptake – HEK cells, counterscreen 1, counter-screen for KCC2 modulator project, confirmation (AID 1716;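 active means thallium flux rate significantly above the same plate's solvent-only control wells, beyond their mean plus 3 SD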). The following applies: HEK293 parental cells, thallium flux FluoZin2, ouabain; at 10 µM; baseline-ratio fluorescence slope, 10–20 s after thallium.
The mark [16] stands for this setting: measured here: cell density z-score.
Setting [17] is: measured here: nuclear c-Myc green intensity z-score.
Setting [18] is: measured here: nuclear pErk red intensity z-score, stronger effect = higher value.

Sequence of Dual specificity protein phosphatase 6 (Homo sapiens) (Q16828 whole entry, looked up): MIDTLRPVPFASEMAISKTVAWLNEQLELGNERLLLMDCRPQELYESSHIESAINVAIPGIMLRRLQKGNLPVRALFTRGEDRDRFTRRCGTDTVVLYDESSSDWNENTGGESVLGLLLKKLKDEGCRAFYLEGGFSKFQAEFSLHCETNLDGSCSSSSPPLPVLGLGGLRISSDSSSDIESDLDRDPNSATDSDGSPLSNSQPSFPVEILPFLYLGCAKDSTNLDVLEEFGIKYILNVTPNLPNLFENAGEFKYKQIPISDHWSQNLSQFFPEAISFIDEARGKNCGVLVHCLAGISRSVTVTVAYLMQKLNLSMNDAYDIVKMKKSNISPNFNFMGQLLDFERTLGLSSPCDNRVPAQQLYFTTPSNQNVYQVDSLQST
Sequence of Alpha-2C adrenergic receptor (Homo sapiens) (P18825 whole entry, looked up): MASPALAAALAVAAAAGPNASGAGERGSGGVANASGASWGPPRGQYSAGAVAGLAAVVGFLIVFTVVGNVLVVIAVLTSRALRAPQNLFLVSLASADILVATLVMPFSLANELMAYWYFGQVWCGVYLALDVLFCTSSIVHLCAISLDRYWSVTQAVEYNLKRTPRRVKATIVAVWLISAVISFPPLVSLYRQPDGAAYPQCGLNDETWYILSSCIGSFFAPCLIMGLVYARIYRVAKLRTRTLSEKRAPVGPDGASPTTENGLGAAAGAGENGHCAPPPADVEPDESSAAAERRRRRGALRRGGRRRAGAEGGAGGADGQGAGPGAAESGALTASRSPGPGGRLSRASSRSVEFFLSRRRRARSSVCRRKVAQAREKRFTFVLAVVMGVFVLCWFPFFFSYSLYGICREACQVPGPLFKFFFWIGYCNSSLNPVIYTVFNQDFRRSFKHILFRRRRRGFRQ

As a reminder, the inhibition is the drop in the measured response relative to a control, in per cent. With `C=CCn1c(=S)[nH]c2nc3c(cc2c1=O)COC(C)(C)C3`, in assay [1], the cell count was 590. The inhibition in assay [1] was -2.3% (inactive); in [3] it was -9.4% (inactive); in assay [5] it was 3.66% (inactive); in assay [12], -8.98% (inactive); in assay [13] it was 14.5% (inactive); in assay [14], -0.984% (inactive). Besides, in [2], the inhibition of aggregation was 0.9% (inactive). Also, the nuclei count in assay [2] worked out at 109%; in [3], 134%. Besides, the z-score in [4] (setting [16]) was 1.01; in assay [4] (setting [17]), 0.551; in assay [4] (setting [18]), -1.17. Further, in assay [6], the fluorescence slope is -0.495 (inactive). Further, the NADPH fluorescence slope in assay [7] is -0.00014 (inactive). The slope in assay [8] is 0.00772 (inactive). Besides, the result in assay [9] was inactive. Also, the values for the normalized thallium flux (in “PubChem AID 1714”; in [10]) were 0.0176 (active) and 0.0337 (inactive), respectively. In addition, the thallium flux slope in assay [11] was 0.0123 (inactive).
With `C[C@@H]1CCC[C@H](C)N1NC(=O)c1ccc(Cl)c(S(N)(=O)=O)c1`, in assay [1], the cell count is 625. Moreover, the inhibition in assay [1] was 7.2% (inactive); in [3], -55.3% (inactive); in assay [5], 21.2% (inactive); in assay [12], 24.4% (inactive); in assay [13] it was 3.39% (inactive); in [14] it was 20% (inactive). Moreover, in assay [2], the inhibition of aggregation is 0.7% (inactive). For the same compound, the nuclei count in assay [2] is 108%; in assay [3] it was 111%. Further, the z-score in [4] (setting [16]) is -0.0459; in [4] (setting [17]), -0.463; in assay [4] (setting [18]), -0.78. The fluorescence slope in assay [6] was -0.465 (inactive). For the same compound, the NADPH fluorescence slope in assay [7] was -5.1e-05 (inactive). In addition, the slope in assay [8] was 0.00499 (inactive).
For the compound `C/C(=C\C(=O)c1ccc(Br)cc1)N1CCCCC1`, the normalized thallium flux in “PubChem AID 1714” is 0.0396 (active); in [10], 0.0283 (inactive). Besides, the thallium flux rate (normalised fluorescence) in assay [15] is 0.0152 (active). Moreover, the thallium flux slope in assay [11] is 0.0111 (active).
In the case of `c1ccc(-c2nnc(OCCN3CCOCC3)c3ccccc23)cc1`, the cell count in assay [1] worked out at 493. In addition, the inhibition in assay [1] is -3.3% (inactive); in assay [3], -85.3% (inactive); in [5], -5.26% (inactive); in assay [12] it was -11.2% (inactive); in assay [13] it was 15.1% (inactive); in assay [14] it was 20.9% (inactive). In [2], the inhibition of aggregation is 18.6% (inactive). In addition, the nuclei count is 114% in assay [2] and 126% in assay [3]. The z-score in assay [4] (setting [16]) was determined as 0.666; in assay [4] (setting [17]) it was 0.289; in assay [4] (setting [18]), 1.89. The fluorescence slope in [6] was -0.415 (inactive). The NADPH fluorescence slope in assay [7] is -0.000176 (inactive). The slope in assay [8] was 0.00622 (inactive).
On to `CCn1cc(C(=O)O)c(=O)c2cc(F)c(N3CCNCC3)nc21`, for which the cell count in assay [1] was 528. The inhibition was -1.9% (inactive) in [1]; -53.3% (inactive) in assay [3]; 7.39% (inactive) in assay [5]; -14% (inactive) in assay [12]; 3% (inactive) in assay [13]; 17.6% (inactive) in assay [14]. Besides, the inhibition of aggregation in [2] was -5% (inactive). Further, the nuclei count in assay [2] stood at 88.6%; in assay [3], 92.8%. Further, the z-score in assay [4] (setting [16]) is 1.02; in assay [4] (setting [17]), -0.267; in assay [4] (setting [18]), -1.93. In addition, the fluorescence slope in assay [6] is -0.463 (inactive). Moreover, the NADPH fluorescence slope in [7] was -5.7e-05 (inactive). The slope in [8] is 0.00463 (inactive).

These data come from PubChem BioAssay.
